From PubChem BioAssay (Tox21)
Records with an inconclusive call do not appear. Entries that show only a call come without a potency. Activity calls are given as the source filed them. Calls follow the shape of the dose curve; as a rule, active = well fitted cell-killing curve with a large enough effect in the repeat runs; inconclusive = weak or mixed curves, or effect the other way; inactive = flat fitted curve, though single readings scatter.

Assay: qHTS assay to identify small molecule antagonists of the constitutive androstane receptor (CAR) signaling pathway - cell viability counter screen (AID 1224837); also: nearly all actives have a fitted effect of over 45% in size
Settings: HepG2-CYP2B6-hCAR viability, CellTiter-Fluor, 23 h, co-treated with 50 nM CITCO; series mostly up to 92.4 µM
From the text: National Center for Advancing Translational Sciences [NCATS]
NIH Chemical Genomics Center [NCGC]
U.S. Environmental Protection Agency [EPA]
National Institutes of Environmental Health Sciences [NIEHS]
National Toxicology Program [NTP]
U.S. Food and Drug Administration [FDA]
The constitutive androstane receptor (CAR) is a nuclear receptor which regulates multiple drug metabolizing enzymes (DMEs) and transporters. Activating CAR will generally increase the transcription and subsequent translation of CYP2B6 and CYP3A4. These two DMEs represent about 50% of the drug metabolizing potential in the body. When CAR is deactivated, the metabolizing potential in the body will decrease, subsequently increasing the toxicity in the body or lowering the therapeutic potential of a pro-drug. Recently, there have also been studies performed indicating CARs role in energy metabolism and cancer therapy. Therefore, inhibiting CARs activity could have a potential effect on diabetes and cancer. Identifying environmental toxins and compounds which modulate CAR, through the use of the Tox21 10K compound collection, will be an important step in determining the toxicity and potential therapeutic effects these factors will have on the human body. To differentiate true CAR antagonists from cytotoxic substances, the assay is multiplexed with a cell viability assay.
Tox21 Assay Protocol Summary:
A double-stable (hCAR and CYP2B6-2.2kb) transfected cell line, derived from human hepatoma (HepG2) cells, was utilized for the duration of the quantitative high-throughput screens. The HepG2-CYP2B6-hCAR cells were dispensed at 2500 cells/4 uL/well in 1536-well white solid bottom plates using a Multidrop Combi. After the assay plates were incubated at 37 C/5% CO2 for 4 hrs, 23 nL of compounds at 15 concentrations (from 5-48 columns) or positive control (from 1 to 4 columns) were transferred to the assay plates using a Pintool station. One uL of CITCO (final concentration = 50 nM) was added, using a Flying Reagent Dispenser, inside each well. After a 23 hr incubation period at 37 C/5% CO2, 1 uL of CellTiter-Fluor reagent was added into each well of the assay plates using a Flying Reagent Dispenser. The fluorescence intensity in the plates was then measured using a ViewLux plate reader.
In the case of O=C(c1ccc(Cl)cc1)c1ccc(Cl)cc1, the Potency is reported as “inactive”.
For CS(C)=O, the Potency was “inactive”.
With COc1cc(C)c(Cc2cnc(N)nc2N)cc1OC the Potency was “inactive”.
For c1ccc(CN(Cc2ccccc2)Cc2ccccc2)cc1, the Potency was “inactive”.
For CCOCCn1c(N2CCCN(C)CC2)nc2ccccc21, the Potency was “inactive”.
For CC(C)Oc1ccccc1O, the Potency was “inactive”.
In the case of CC(=O)Nc1ccn(C2COC(COC(=O)c3ccccc3)O2)c(=O)n1 (stereo not given), the Potency is reported as “inactive”.
For NC(=O)c1ccccc1C(N)=O, the Potency was “inactive”.
For Nc1cccc2c(=O)[nH][nH]c(=O)c12, the Potency was “inactive”.
In the case of C[C@H](N)C(=O)N[C@@H](C)C(=O)NC1[C@H]2CN(c3nc4c(cc3F)c(=O)c(C(=O)O)cn4-c3ccc(F)cc3F)C[C@@H]12 (stereo not given in full), the Potency is reported as “inactive”.
For COc1ccc(C(=O)Nc2ccccc2)cc1[N+](=O)[O-], the Potency was “inactive”.
With CC(=O)c1ccc(Cl)c(Cl)c1Cl the Potency was “inactive”.
For O=C(Cl)c1cc(Cl)cc(Cl)c1, the Potency was “inactive”.
For CCCCOC(=O)C(C)Oc1ccc(Oc2ccc(C(F)(F)F)cn2)cc1 (stereo not given), the Potency was “inactive”.
In the case of CC(CCl)OC(C)CCl (stereo not given), the Potency is reported as “inactive”.
For O=C(Nc1ccc2c(c1)Cc1ccccc1-2)C(F)(F)F, the Potency was “inactive”.
For CC(C)CCCCCCCOC(=O)c1ccc(C(=O)OCCCCCCCC(C)C)c(C(=O)OCCCCCCCC(C)C)c1, the Potency was “inactive”.
For COc1ccc(/C=C/c2cc(OC)cc(=O)o2)cc1, the Potency was “inactive”.
With CCCCCCCCCCCCCCCCN the Potency was “inactive”.
In the case of O=C(O)c1ccccc1[N+](=O)[O-], the Potency is reported as “inactive”.
For CC1(C)[C@@H]2CC[C@]3(C2)[C@@H]1C(=O)CCC3(C)C, the Potency was “inactive”.
In the case of OCC(O)c1ccccc1 (stereo not given), the Potency is reported as “inactive”.
In the case of O=C1CCCN1CCO, the Potency is reported as “inactive”.
With Cc1nc2sccn2c(=O)c1CCN1CCC(=C(c2ccc(F)cc2)c2ccc(F)cc2)CC1 the Potency was “inactive”.
For CC(=O)Nc1cccc(N)c1, the Potency was “inactive”.
For CC(C)(C)N, the Potency was “inactive”.
With CCOC(OCC)OCC the Potency was “inactive”.
For CC(C)CCCCCOC(=O)CS, the Potency was “inactive”.
For COC(=O)/C=C/C(C)=C\C=C\C(C)=C\C=C\C=C(C)\C=C\C=C(C)\C=C\C(=O)O, the Potency was “inactive”.
For COc1ccc(/C=C/S(=O)(=O)NC(=O)c2ccc(C)cc2Cl)cc1, the Potency was “inactive”.
In the case of O=[N+]([O-])c1ccccc1CCO, the Potency is reported as “inactive”.
For O=C(O)c1c2ccccc2cc2ccccc12, the Potency was “inactive”.
For c1ccc(CCNc2nc(-c3ccccc3)cs2)cc1, the Potency was “inactive”.
For C=CC(=O)NC(C)(C)C, the Potency was “inactive”.
In the case of CCCCCCOC(=O)c1ccccc1, the Potency is reported as “inactive”.
For CCCOC(C)=O, the Potency was “inactive”.
In the case of COc1cc(CNC(=O)CCCC/C=C/C(C)C)ccc1O, the Potency is reported as “inactive”.
For O=S(=O)(O)c1cc(Cl)c(Cl)cc1Cl, the Potency was “inactive”.
For Nc1ncnc2c1ncn2[C@@H]1O[C@H](CO)[C@@H](O)[C@H]1O, the Potency was “inactive”.
In the case of CC/C=C/CCO, the Potency is reported as “inactive”.
